Records with an inconclusive call do not appear. Unmarked numbers belong to inactive results. The source made the active and inactive calls. Calls follow the shape of the dose curve; as a rule, active = well fitted inhibition curve with a large enough effect; inconclusive = small, poorly fitted or top-dose-only effect; inactive = no such curve, though single readings can be large or run the other way.

Experimental findings from PubChem BioAssay (NCATS) are described below.
% is scaled to controls: 0 for no effect and ±100 for the full control effect; potency is read from the fitted curve at half-maximal effect.

Tumor susceptibility gene 101 protein (Homo sapiens), sequence (Q99816 whole entry, looked up, the tested form may be a part): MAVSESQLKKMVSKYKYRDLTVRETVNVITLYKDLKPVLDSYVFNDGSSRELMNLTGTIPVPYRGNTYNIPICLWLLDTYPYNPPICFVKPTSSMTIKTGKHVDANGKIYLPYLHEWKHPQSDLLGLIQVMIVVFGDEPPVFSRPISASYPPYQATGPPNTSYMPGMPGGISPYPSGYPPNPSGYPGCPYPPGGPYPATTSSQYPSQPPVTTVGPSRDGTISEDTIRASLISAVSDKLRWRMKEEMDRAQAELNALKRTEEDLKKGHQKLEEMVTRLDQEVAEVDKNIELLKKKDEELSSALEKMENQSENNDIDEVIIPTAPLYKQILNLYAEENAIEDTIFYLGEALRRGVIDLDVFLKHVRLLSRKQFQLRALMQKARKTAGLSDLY

For the assay, the target named is Tumor susceptibility gene 101 protein (Homo sapiens) (UniProt Q99816). The experiment in a line: qHTS Assay for Iinhibitors of HIV-1 Budding by Blocking the Interaction of PTAP/TSG101: Hit Validation (AID 651600). Also: nearly all actives have a fitted effect of over 70% in size. The settings on record: PTAP peptide/TSG101 UEV interaction, biochemical assay; series mostly up to 57.5 µM; activity change, negative = inhibition: at the top concentration. The gist of the method:
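FITC-PTAP peptide (50 nM final) binding to Tsg101 binding domain (10 uM final) was measured by polarization after 20 min at r.t. with compounds, in 10 mM HEPES pH 7.5 buffer with 0.15 M NaCl and 0.01% Tween 20.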
In general terms: Quantitative high-throughput screening tests each substance at several concentrations.
Take `Clc1ccc(C2=CC(c3ccco3)n3ncnc3N2)cc1` (configuration not stated): the “activity change, negative = inhibition” value is -16.1%.

On to `COc1ccc(C2=CC(c3ccco3)n3ncnc3N2)cc1` (configuration not stated), for which the “activity change, negative = inhibition” value is -0.272%.

As for `Cc1ccc(CSc2nnc3c(n2)OC2(Nc4ccccc4-3)C(=O)Nc3ccc(F)cc32)cc1` (configuration not stated), the “activity change, negative = inhibition” value is -4.93%.

Consider `Cc1ccc(Nc2ccc([N+](=O)[O-])ccc2=O)cc1`, for which the “activity change, negative = inhibition” value was -10.1%.

`O=[N+]([O-])c1cc(Cl)c2cccnc2c1O`: the “activity change, negative = inhibition” value is -1.11%.

For `CCCCNc1c2c3c(cccc3n(C)c1=O)C(=O)c1ccccc1-2`, the Potency was 5.8 µM (active).

For `CCC1CCCCN1C(=O)c1cc2cc(Br)ccc2oc1=O` (configuration not stated), the “activity change, negative = inhibition” value is -0.278%.

For `O=[N+]([O-])c1cc(Cl)cc(/C=N/n2cnnc2)c1O`, the “activity change, negative = inhibition” value was -1.41%.

Consider `CCOC(=O)C1CCCN(c2nc3ccccc3nc2C(C#N)C(=O)NCc2ccccc2)C1` (configuration not stated), for which the “activity change, negative = inhibition” value is -23.5%.

As to `Cc1c(C(=O)N(C)c2cccc(C(F)(F)F)c2)sc2nc3n(c(=O)c12)CCCCC3`, the “activity change, negative = inhibition” value was -0.14%.

Regarding `COC(=O)CNc1c(-c2ccccc2)nc2ccc(Br)cn12`, the “activity change, negative = inhibition” value is -14.8%.

In the case of `CN1C(=O)NC(c2ccccc2[N+](=O)[O-])C2=C1CCCC2=O` (configuration not stated), the Potency was 16.3 µM (active).

Regarding `C=CCOc1ccc(C2OC34CCCCC3C(C#N)(C#N)C2(C#N)C(=N)O4)cc1` (configuration not stated), the Potency is 25.9 µM (active).

Consider `CN1CC=C2C(C#N)=C(N)C(C#N)(C#N)[C@H](c3ccoc3)[C@H]2C1`, for which the “activity change, negative = inhibition” value was -29.3%.

Regarding `O=S(=O)(Nc1cccc(-c2ccc(N3CCCCCC3)nn2)c1)c1cccc(F)c1`, the “activity change, negative = inhibition” value was 33.5%.

For the compound `Cc1cc(C)c[n+](-c2[nH]c(=O)sc2/C=N/NC([S-])=Nc2ccccc2)c1`, the Potency is 18.3 µM (active).

Consider `Cc1cccc(CCNC(=O)c2sc3nc4n(c(=O)c3c2C)CCCC4)c1`, for which the “activity change, negative = inhibition” value is 3.66%.
